Reference: PubChem BioAssay (NCI)
The panel holds about 83,000 compounds, 20% with a hit somewhere; the sample as a whole holds those more often.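 Step 1: grow cells in 96-well plates. Step 2: add test compound at a single concentration. Step 3: incubate 48 h. Step 4: record percent growth.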 Values without a mark were called inactive. Activity calls are given as the source filed them. How the source made its calls: active means growth percent below 10; inactive means the rest.

What was measured:
Assay in all cases: NCI-60 one-dose screen, 48 h (100 = growth as untreated, 0 = no growth, -100 = all killed)
Conditions in all cases: 10 µM unless noted
T-47D breast = test system: T-47D breast
BT-549 breast = test system: BT-549 breast
MDA-MB-435 melanoma = test system: MDA-MB-435 melanoma
SW-620 colon = test system: SW-620 colon
MCF7 breast = test system: MCF7 breast
HCT-116 colon = test system: HCT-116 colon
HCC-2998 colon = test system: HCC-2998 colon
KM12 colon = test system: KM12 colon

Compound | growth (T-47D breast) | growth (BT-549 breast) | growth (MDA-MB-435 melanoma) | growth (SW-620 colon) | growth (MCF7 breast) | growth (HCT-116 colon) | growth (HCC-2998 colon) | growth (KM12 colon)
CN1CCN(c2cnc(C(=O)Nc3cc(F)cc4cccnc34)cn2)CC1 | 28.5% | 62.2% | 74.5% | 39.6% | 9.71% (active) | 9.87% (active) | 93% | 95%
Fc1cc(C2=NNC(c3ccc[nH]3)C2)ccc1-n1ccc(C(F)(F)F)n1 (stereo not drawn) | 76.7% | 92.3% | 98.7% | 98.8% | 83.3% | 98.7% | 104% | 65.6%
CC[C@H](C)[C@@H]1NC(=O)[C@H](Cc2ccc(O)cc2)N(C)C(=O)[C@H](Cc2ccccc2)NC(=O)CN(C)C(=O)[C@@H]2CCCN2C(=O)[C@@H](Cc2ccccc2)N(C)C(=O)[C@H](CC(C)C)NC1=O | 0.772% (active) | 69.7% | -46.3% (active) | 3.59% (active) | -25% (active) | 1.24% (active) | -23.9% (active) | 1.4% (active)
CN1CCN(C(=O)[C@]2(C)CC[C@]3(C)CC[C@]4(C)C(=CC(=O)[C@@H]5[C@@]6(C)CCC(=O)NC(C)(C)[C@@H]6CC[C@]54C)[C@@H]3C2)CC1 | 79.9% | 87.2% | 100% | 96.4% | 91.8% | 93.1% | 113% | 98.1%
COc1ccc(-c2nc(SC)nc(N3CCOCC3)c2C#N)cc1 | 72.9% | 83.7% | 99.3% | 103% | 90.6% | 103% | 99.7% | 99.9%
COc1ccc(Cn2nc3c(c2-c2cc(OC)c(OC)c(OC)c2)-c2oncc2CC3)cc1 | 79.3% | 88.9% | 0.861% (active) | 86% | 69.9% | 81.4% | 77.5% | 70.9%
COc1ccc2c(/C=C3/C(=O)NC(=S)NC3C)cc(=O)oc2c1 (stereo not drawn) | 88% | 103% | 102% | 103% | 90.1% | 95.6% | 96% | 99.7%
COc1ccc(-c2nc(SC(C)C)nc(NNC(N)=O)c2C#N)cc1 | 84.8% | 102% | 3.51% (active) | 50.7% | 84.3% | 102% | 88.9% | 58.6%
COc1ccc(C(O)c2cc3c(N)c(C(=O)Nc4ccc(Cl)cc4)sc3nc2C)cc1 (stereo not drawn) | 37.4% | 66.4% | -52.5% (active) | 27.1% | 16.6% | 21.7% | 23% | 9.89% (active)
NC(=O)c1ccc[n+](CC(=O)N2CCN(c3cc4c(cc3F)c(=O)c(C(=O)O)cn4C3CC3)CC2)c1 | 99.1% | 87.3% | 75.2% | 6.58% (active) | 62.4% | 37.1% | 115% | 90.1%
CN1CCN(c2c(F)cc(NC3=C(Cl)C(=O)c4ncccc4C3=O)cc2F)CC1 | 16.1% | 106% | 21% | -68.4% (active) | -58.3% (active) | -11.3% (active) | 108% | 105%
Cc1ccc(C(c2c(O)c3cc(Br)ccc3[nH]c2=O)c2c(O)c3cc(Br)ccc3[nH]c2=O)cc1 | 71.6% | 87.4% | 86.3% | 102% | 80.2% | 82.4% | 94.4% | 88.2%
CC(C)Sc1nc(NN)c(C#N)c(-c2ccccc2)n1 | 90.4% | 79.3% | 103% | 94.9% | 90.9% | 87.9% | 100% | 101%
O=S(=O)(NCCNc1nccc(-c2c(-c3ccc(F)c(O)c3)nc3sccn23)n1)c1ccccc1 | 68.8% | 114% | 34.1% | 70.4% | 76.1% | 34.3% | 95% | 71.2%
CCN(CC)CCSCCCNc1c(C)cnc2cc(Cl)ccc12 | 96.5% | 85.6% | 85.1% | 88.3% | 79.4% | 52.9% | 91% | 91.6%
COc1ccc(C(=O)/C=C/c2c(OC)cc(OC)cc2OC)c(OC)c1 | 19% | 12.3% | -20.2% (active) | 16.6% | 21.4% | 18.2% | 41.7% | 15.6%

Compound | growth (T-47D breast) | growth (BT-549 breast) | growth (MDA-MB-435 melanoma) | growth (SW-620 colon) | growth (MCF7 breast) | growth (HCT-116 colon) | growth (HCC-2998 colon) | growth (KM12 colon)
CN(Cc1ccccc1)c1nc(Cl)c(C2CC(c3ccc(Cl)cc3)=Cc3[nH][nH]c(=O)c32)s1 (stereo not drawn) | 89.7% | 67.7% | 85% | 99.8% | 47.6% | 94.2% | 104% | 103%
CC1(C)CN(c2cnc(C(=O)Nc3cc(F)cc4cccnc34)cn2)CCN1 | 44.3% | 90.2% | 85.9% | 35.1% | 9.21% (active) | 11.4% | 92.2% | 91.7%
COc1ccc2c(Nc3ccc(NS(C)(=O)=O)cc3)c3ccccc3nc2c1 | 2.85% (active) | 49.9% | -11.1% (active) | -31% (active) | 11.1% | 2.19% (active) | -60.9% (active) | -13.2% (active)
CN1C(=O)N(C)C2NC(N/N=C/c3ccccc3)=NC21 (stereo not drawn) | 90.6% | 100% | 99.6% | 102% | 98.2% | 95.6% | 103% | 108%
COC(=O)C(c1ccccc1)C(CC(=O)c1ccccc1)c1ccccc1 (stereo not drawn) | 76.2% | 108% | 88.8% | 104% | 99.5% | 88.8% | 96.1% | 91.5%
O=C(Nc1ccc(Nc2ncccn2)cc1)NC1C=c2ccccc2=CC1 (stereo not drawn) | 100% | 102% | 113% | 106% | 97.9% | 111% | 106% | 108%
CCCCCCCCCCCCC1CCC/C=C\CCC(=O)O1 (stereo not drawn) | 90% | 112% | 104% | 103% | 95.6% | 91.1% | 104% | 110%
COc1ccc(Nn2c(SCC(=O)Nc3nc(-c4ccc(Cl)cc4)cs3)nc(C)c2C)cc1 | 32.9% | 53.3% | 50.4% | 75.2% | 20.8% | 27.8% | 54.2% | 43.1%
COc1ccc2c(c1)c(CC(=O)NCCOCCOCC(=O)Nc1ccc(OC)c(C(N)=O)c1O)c(C)n2C(=O)c1ccc(Cl)cc1 | 81.3% | 81.1% | 104% | 99.4% | 94.6% | 93.9% | 93.5% | 99.4%
C[C@@H]1CN(Cc2ccc(/C=C/c3n[nH]c4ccc5nc(-c6cn[nH]c6C(F)(F)F)c6c(c5c34)CCCC6)cc2)C[C@H](C)O1 | 49.8% | 39.6% | 46.7% | -16.6% (active) | 12.4% | 4.51% (active) | 27.6% | 19.8%
CCCCCOc1ccc(/C=N/Nc2cc(C)nc3ccc(Br)cc23)cc1 | 83.4% | 103% | -46.9% (active) | -61.2% (active) | -73% (active) | -79.9% (active) | -58.3% (active) | -65.5% (active)
O=C(c1ccccc1)N1N=C(c2ccc(-n3ccc(C(F)(F)F)n3)cc2)CC1c1ccc[nH]1 (stereo not drawn) | 73.5% | 116% | 96% | 98.9% | 91.5% | 93.7% | 115% | 79.7%
C#Cc1cccc(NC(=O)Nc2cccc(N=C=S)c2)c1 | 100% [8.25 µM] | 102% [8.25 µM] | 97.3% [8.25 µM] | 104% [8.25 µM] | 86.1% [8.25 µM] | 95.5% [8.25 µM] | 105% [8.25 µM] | 106% [8.25 µM]
CCC(=O)c1ccc(O)c(OC)c1 | 109% | 114% | 114% | 101% | 108% | 91.2% | 101% | 113%
Cc1cc2cc3cc(C)c(N)cc3[n+](C)c2cc1N | 8.77% (active) | 9.11% (active) | 9.46% (active) | 9.45% (active) | 8.32% (active) | 3.49% (active) | 9.7% (active) | 5.06% (active)
